From PubChem BioAssay (EPA / NIEHS)
Active and inactive are the calls of the source. Rule for the calls: active = hit-call score of the fitted dose curve at least 0.9, where 1 is the maximum; inactive = score below 0.9.

These molecules were tested against Heat shock factor protein 1 (Homo sapiens) (UniProt Q00613) (assay: ATG_HSE_CIS: Attagene CIS-FACTORIAL HepG2 Assay for human Heat Shock Transcription Factor 1 (HSE) (AID 2282953)). Conditions: HepG2 HSE cis-reporter, Attagene RNA transcription; actives raise or lower the signal.
Sequence of Heat shock factor protein 1 (Homo sapiens) (Q00613 whole entry, looked up): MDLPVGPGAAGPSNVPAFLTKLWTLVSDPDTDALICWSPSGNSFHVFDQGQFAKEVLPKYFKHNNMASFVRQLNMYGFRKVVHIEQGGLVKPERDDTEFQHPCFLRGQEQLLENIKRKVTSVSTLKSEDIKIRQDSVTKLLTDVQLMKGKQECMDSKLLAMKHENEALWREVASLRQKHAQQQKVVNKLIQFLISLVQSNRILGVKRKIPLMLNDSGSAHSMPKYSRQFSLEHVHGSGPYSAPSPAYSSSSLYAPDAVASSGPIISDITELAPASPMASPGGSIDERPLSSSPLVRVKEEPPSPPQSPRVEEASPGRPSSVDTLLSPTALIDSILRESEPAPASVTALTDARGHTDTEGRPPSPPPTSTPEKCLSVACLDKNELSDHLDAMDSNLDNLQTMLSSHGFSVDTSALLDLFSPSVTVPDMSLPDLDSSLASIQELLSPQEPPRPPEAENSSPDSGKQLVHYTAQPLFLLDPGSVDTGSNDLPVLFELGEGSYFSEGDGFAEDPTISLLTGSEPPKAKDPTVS
Experimental: ATG_CIS is a cell-based, multiplexed-readout assay that uses HepG2, a human liver cell line, with measurements taken at 24 hours after chemical dosing in a 24-well plate.ATG_HSE_CIS is one of 52 assay component(s) measured or calculated from the ATG_CIS assay. It is designed to make measurements of mRNA induction, a form of inducible reporter, as detected with fluorescence intensity signals by Reverse transcription polymerase chain reaction (RT-PCR) and Capillary electrophoresis technology.Data from the assay component ATG_HSE_CIS was analyzed into 1 assay endpoint. This assay endpoint, ATG_HSE_CIS, was analyzed with bidirectional fitting relative to DMSO as the negative control and baseline of activity. Using a type of inducible reporter, measures of mRNA for gain or loss-of-signal activity can be used to understand the reporter gene at the transcription factor-level as they relate to the gene HSF1. Furthermore, this assay endpoint can be referred to as a primary readout, because this assay has produced multiple assay endpoints where this one serves a reporter gene function. To generalize the intended target to other relatable targets, this assay endpoint is annotated to the dna binding intended target family, where the subfamily is heat shock protein.
Human liver HepG2 cells are transiently transfected with multiple reporter transcription units (MRTUs) in 6-well plates using FuGene 6 reagent (Roche; 3 ml FuGene/1 mg DNA). The MRTU constructs are regulated by a cis-regulating element (promoter). […] A major difference between the CIS and TRANS system is that in CIS activities of endogenous TFs are measured, whereas the TRANS assay evaluates changes in activities of exogenous, chimeric NR-Gal4 proteins. […] At the end of 24 hour incubation, total RNA was isolated using TriZol reagent (Invitrogen). The isolated RNA is then reverse-transcribed using oligo(dT) primer and Mo-MLV reverse transcriptase (Invitrogen) with DNAse I (Ambion) treatment for 30 min. The one-tenth of the produced cDNA was amplified by PCR using Taq DNA polymerase (Invitrogen) and two reporter sequence-specific primers. The PCR products were fluorescently labeled by primer extension with 6-arboxyfluorescein (6-FAM) 5'-labeled reporter sequence-specific primer (2 min at 95 C, 20 s at 68 C and 10 min at 72 C) and these products were digested with 5U of HpaI (New England Biolabs) for 2h at 37 C. The fragments were purified using Qiaquick PCR columns (Qiagen), analyzed on an ABI 3130xL genetic analyzer (Applied Biosystems) with peak positions identified by using a set of X-rhodamine (ROX)-labeled MapMarker1000 molecular weight standards (BioVentures). The raw capillary electrophoresis data was processed using Attagraph software (Attagene).

AC50, active:
On1ccccc1=S 26 µM, CCOc1cccc(-n2cc(C(=O)N3CCN(c4cc(C(=O)O)c5ccccc5c4)CC3)nc2-c2ccc(C)cc2)c1 61.4 µM, Fc1ccccc1[C@@H](F)COC1CCC(Nc2ncnc3[nH]ncc23)CC1 (stereo not given in full) 157 µM, CC(C)c1cccc(C(C)C)c1N1C(=O)c2ccc(O)cc2C1=O 68.4 µM, Oc1ccc2c(c1)-c1ccccc1C2 26.5 µM, O=P(OC(CCl)CCl)(OC(CCl)CCl)OC(CCl)CCl 151 µM

outcome, inactive:
CCCCC(CC)COC(=O)CCCCCCCCC(=O)OCC(CC)CCCC (stereo not given), CCCN(C1CCN(C(=O)C2CCNCC2)CC1)[C@@H]1CCc2ccc(OC)cc2C1, NC(=O)NO, CCC(C)(C)C(=O)O[C@H]1C[C@@H](C)C=C2C=C[C@H](C)[C@H](CC[C@@H]3C[C@@H](O)CC(=O)O3)[C@H]21, CC(C)=CCCC(C)CCO (stereo not given), CCn1nc(Cc2ccccc2)cc1C1CCN(C[C@H]2C[C@H](N(C)[C@@H](C(=O)O)C(C)C)C[C@@H]2c2cccc(F)c2)CC1, O=C(O)CCN(C1(C(=O)NO)CCCC1)S(=O)(=O)c1ccc(Oc2ccc(F)cc2)cc1, Clc1nc(Cl)c(Cl)c(Cl)c1Cl, O=C(NS(=O)(=O)/C=C/c1ccccc1)c1ccc(F)cc1Cl, CCCCCCCCCCCCCCCO, CC/C(=C\C(=N/O)C(N)=O)C(C)[N+](=O)[O-] (stereo not given), Cn1c(=O)c2c(ncn2C)n(C)c1=O, O=C1CCCCCN1, COCCOc1cc2cc(C(=O)NC3CCN(C(C)C)CC3)n(CC(=O)Nc3ccc(Cl)cn3)c2cn1, COC(=O)CC(=O)OC, C=CCCCCCCCCC(=O)O, Nc1ccc(Nc2ccccc2)cc1, CC(C)CCCCCCCOC(=O)CCCCC(=O)OCCCCCCCC(C)C, O=C(O)c1cccc(Oc2ccccc2)c1, CCNc1ccccc1, COC(=O)c1c(Cl)c(Cl)c(C(=O)OC)c(Cl)c1Cl, O=C1CCC(N2C(=O)c3ccccc3C2=O)C(=O)N1 (stereo not given), CCCC(=O)OCC, CC(C)(O)c1coc(S(=O)(=O)NC(=O)Nc2c3c(cc4c2CCC4)CCC3)c1, Cc1ccc(S(=O)(=O)O)cc1C, O=C(O)c1cc(N=Nc2ccc(S(=O)(=O)Nc3ccccn3)cc2)ccc1O, O=C(O)CC(O)C(=O)O (stereo not given), CC(C)=CCCC(C)=CC=O, Nc1cccc(N)c1, CCOC(=O)CC(CC(=O)OCC)(OC(C)=O)C(=O)OCC, CC[C@H]1OC(=O)[C@H](C)[C@@H](O[C@H]2C[C@@](C)(OC)[C@@H](O)[C@H](C)O2)[C@H](C)[C@@H](O[C@@H]2O[C@H](C)C[C@H](N(C)C)[C@H]2O)[C@](C)(O)C[C@@H](C)C(=O)[C@H](C)[C@@H](O)[C@]1(C)O, O=c1[nH]c2ccc(S(=O)CCN3CCC(Cc4ccc(F)cc4)CC3)cc2o1 (stereo not given), COc1ccc2sc(C(=O)Nc3nnn[nH]3)c(OC(C)C)c2c1, CCOCCOCCOCCO
